Results filed as inconclusive are left out. Activity calls are given as the source filed them.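 How the source made its calls: active means potency, the concentration giving half inhibition in the gel assay, of 75 µM or lower; inconclusive means potency above 75 µM yet under 100 µM; inactive means potency of 100 µM or weaker, or none.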
What follows are compounds tested against Ubiquitin carboxyl-terminal hydrolase 1 (Homo sapiens) + WD repeat-containing protein 48 (Homo sapiens) (UniProt O94782+Q8TAF3) (assay: Inhibitors of USP1/UAF1: Hit Validation in USP1 Diubiquiting Gel Assay). Conditions: USP1/UAF1 K63 diubiquitin cleavage, SDS-PAGE gel.
Text: Deubiquitinating enzymes (DUBs) are a class of enzymes that can cleave isopeptide bond formed between the C-terminal carboxylate of ubiquitin and a lysine side-chain amino group on the target protein. Among them, ubiquitin specific proteases (USPs) constitute the largest DUB family. Human USPs are emerging as promising targets for pharmacological intervention because of their connection to a number of human diseases, including prostate, colon and breast cancer (1, 2), pediatric acute lymphoblastic leukemia (3), and familial cylindromatosis (4). The advantage of inhibiting USPs lies in the potential specificity of therapeutic intervention that can lead to better efficacy and reduce nonspecific side effects. In a collaboration between the University of Delaware and the NIH Chemical Genomics Center, a high-throughput screen assay was developed to screen for USP1/UAF1 inhibitors. This miniaturized assay has a fluorescent read-out and is used to screen the NIH Molecular Libraries Small Molecule Repository (MLSMR) in order to identify a small molecule that inhibits USP1. Follow-up assays have also been developed to further test the hits from the primary screen. This assay validates the hits identified from the primary screen using a USP1 diubiquiting gel assay. NIH Chemical Genomics Center [NCGC] NIH Molecular Libraries Probe Centers Network [MLPCN] MLPCN Grant: DA030552 Assay Submitter (PI): Zhihao Zhuang, University of Delaware 1. Priolo, C., et al. (2006) The isopeptidase USP2a protects human prostate cancer from apoptosis. Cancer Res 66, 8625-8632 2. Popov, N., et al. (2007) The ubiquitin-specific protease USP28 is required for MYC stability. Nat Cell Biol 9, 765-774 3. De Pitta, C., et al. (2005) A leukemia-enriched cDNA microarray platform identifies new transcripts with relevance to the biology of pediatric acute lymphoblastic leukemia. Haematologica 90, 890-898 4. Kovalenko, A., et al. (2003) The tumour suppressor CYLD negatively regulates NF-kappaB signalling by deubiquitination. Nature 424, 801-805
The inhibition assay contains 100 nM for USP1/UAF1, 2 microM K63 linked diubiquitin, and inhibitors at varied concentrations (0.08 microM - 114 microM). The reaction was allowed for 1 hour at 37 degrees C, and quenched by the addition of Laemmli sample buffer. The reaction product was separated on a 20% denaturing SDS-PAGE gel and stained with Coomassie Blue. The intensity of the individual diubiquitin and monoubiquitin band was quantified using Quantity One 4.3.1 (Biorad, Hercules, CA). The percentage of the conversion was determined and used to calculate the reaction rate. The rate was plotted against inhibitor concentrations and fitted to determine the IC50 values using GraphPad Prism (GraphPad Software, Inc. La Jolla, CA).

Sequence of Ubiquitin carboxyl-terminal hydrolase 1 (Homo sapiens) + WD repeat-containing protein 48 (Homo sapiens) (O94782 whole entry, looked up): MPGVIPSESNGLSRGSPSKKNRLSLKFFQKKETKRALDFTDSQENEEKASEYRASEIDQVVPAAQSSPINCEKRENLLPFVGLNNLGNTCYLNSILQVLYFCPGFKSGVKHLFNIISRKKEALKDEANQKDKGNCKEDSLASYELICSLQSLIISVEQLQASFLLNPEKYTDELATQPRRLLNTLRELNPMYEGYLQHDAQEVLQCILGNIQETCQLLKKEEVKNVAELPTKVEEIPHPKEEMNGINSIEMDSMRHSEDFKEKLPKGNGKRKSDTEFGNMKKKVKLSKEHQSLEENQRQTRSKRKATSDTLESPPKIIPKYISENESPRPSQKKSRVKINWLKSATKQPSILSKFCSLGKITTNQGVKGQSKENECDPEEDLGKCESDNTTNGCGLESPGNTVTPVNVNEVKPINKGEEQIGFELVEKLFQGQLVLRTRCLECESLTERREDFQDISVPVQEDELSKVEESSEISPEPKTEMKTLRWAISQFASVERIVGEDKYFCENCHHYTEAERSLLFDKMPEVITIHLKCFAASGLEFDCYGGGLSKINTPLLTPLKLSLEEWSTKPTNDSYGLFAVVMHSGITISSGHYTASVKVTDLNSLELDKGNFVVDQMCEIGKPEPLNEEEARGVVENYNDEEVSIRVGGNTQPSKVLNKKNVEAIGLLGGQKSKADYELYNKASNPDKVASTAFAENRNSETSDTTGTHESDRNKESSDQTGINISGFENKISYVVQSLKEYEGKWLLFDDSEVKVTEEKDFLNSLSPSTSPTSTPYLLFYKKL
Sequence of Ubiquitin carboxyl-terminal hydrolase 1 (Homo sapiens) + WD repeat-containing protein 48 (Homo sapiens) (Q8TAF3 whole entry, looked up): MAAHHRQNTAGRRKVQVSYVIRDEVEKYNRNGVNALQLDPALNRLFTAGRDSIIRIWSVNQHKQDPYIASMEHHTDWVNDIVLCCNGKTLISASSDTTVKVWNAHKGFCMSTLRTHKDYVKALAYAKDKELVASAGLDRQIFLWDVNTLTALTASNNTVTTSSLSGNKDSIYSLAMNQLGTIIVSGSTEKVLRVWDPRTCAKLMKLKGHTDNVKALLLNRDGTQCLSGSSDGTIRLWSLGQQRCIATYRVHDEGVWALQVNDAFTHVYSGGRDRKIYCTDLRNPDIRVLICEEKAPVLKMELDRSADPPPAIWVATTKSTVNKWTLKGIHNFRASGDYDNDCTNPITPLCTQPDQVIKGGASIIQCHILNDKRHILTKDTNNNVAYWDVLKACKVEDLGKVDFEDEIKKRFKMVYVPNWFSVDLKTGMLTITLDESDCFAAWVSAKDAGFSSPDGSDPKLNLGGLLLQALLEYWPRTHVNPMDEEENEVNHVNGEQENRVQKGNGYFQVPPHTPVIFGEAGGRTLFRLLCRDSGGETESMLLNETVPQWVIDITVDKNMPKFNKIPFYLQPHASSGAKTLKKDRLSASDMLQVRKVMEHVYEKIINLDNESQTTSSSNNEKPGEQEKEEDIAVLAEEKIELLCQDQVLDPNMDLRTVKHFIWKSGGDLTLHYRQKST

SMILES | outcome | Potency
FC(F)(F)c1ccccc1-c1nc(NCc2cccnc2)c2ccccc2n1 | inactive | –
c1ccc2c(Nc3ccncc3)nc(-c3ccc4c(c3)OCO4)nc2c1 | – | 28.6 µM (active)
Cc1cccc(CNc2ccnc(-c3ccccc3Cl)n2)c1 | inactive | –
COc1cccc(-c2nccc(NCc3cccc(C)c3)n2)c1 | – | 13 µM (active)
COc1ccccc1-c1nccc(NCc2cccc(C)c2)n1 | – | 18.8 µM (active)
COc1ccccc1CNc1nc(-c2ccc(N(C)C)cc2)nc2ccccc12 | – | 10 µM (active)
COc1ccccc1-c1nc(NCc2ccccc2)c2ccccc2n1 | – | 6.4 µM (active)
COc1ccccc1CNc1ccnc(-c2ccccc2C(F)(F)F)n1 | – | 4.2 µM (active)
Cc1cccc(CNc2ccnc(-c3ccccc3C(F)(F)F)n2)c1 | – | 3 µM (active)
N#Cc1cccc(-c2ccc3ncnc(NCc4ccccc4)c3c2)c1 | – | 26.6 µM (active)
COc1ccc(CNc2ccnc(-c3ccccc3C(F)(F)F)n2)c(OC)c1 | – | 4.5 µM (active)
Cc1ccccc1-c1nc(NCc2cccs2)c2ccccc2n1 | – | 6 µM (active)
COc1ccccc1-c1nc(NCc2cccs2)c2ccccc2n1 | – | 21.3 µM (active)
Cc1noc(C)c1-c1nc(NCc2cccs2)c2ccccc2n1 | – | 5 µM (active)
Clc1ccccc1-c1nccc(NCc2ccccc2)n1 | – | 20 µM (active)
Fc1ccc(Nc2nc(-c3cccnc3)nc3ccccc23)cc1 | inactive | –
FC(F)(F)c1ccccc1-c1nccc(NCc2ccccc2)n1 | – | 9.6 µM (active)
COc1ccccc1-c1nccc(NCc2ccccc2)n1 | – | 16.9 µM (active)
COc1ccccc1-c1cc(NCc2ccccc2)ncn1 | – | 10.9 µM (active)
FC(F)(F)c1ccccc1-c1nc(NCc2cccs2)c2ccccc2n1 | – | 3.3 µM (active)
Cc1ccccc1-c1nc(NCc2cccnc2)c2ccccc2n1 | inactive | –
FC(F)(F)c1ccccc1-c1nccc(NCc2cccs2)n1 | inactive | –
COc1ccc(CNc2nc(-c3ccccc3OC)nc3ccccc23)c(OC)c1 | – | 14.5 µM (active)
Cc1cccc(CNc2cc(-c3ccccc3C)ncn2)c1 | – | 26.3 µM (active)
